From ChEMBL document CHEMBL3988442, “University of Dundee, Small-Polar-MMV Screening Library” (2021) come the findings set out here.

For the experiment, the target named is T1, Methionyl-tRNA synthetase, putative (Leishmania donovani (strain BPK282A1)) (UniProt E9BF75).
T1 sequence (whole entry): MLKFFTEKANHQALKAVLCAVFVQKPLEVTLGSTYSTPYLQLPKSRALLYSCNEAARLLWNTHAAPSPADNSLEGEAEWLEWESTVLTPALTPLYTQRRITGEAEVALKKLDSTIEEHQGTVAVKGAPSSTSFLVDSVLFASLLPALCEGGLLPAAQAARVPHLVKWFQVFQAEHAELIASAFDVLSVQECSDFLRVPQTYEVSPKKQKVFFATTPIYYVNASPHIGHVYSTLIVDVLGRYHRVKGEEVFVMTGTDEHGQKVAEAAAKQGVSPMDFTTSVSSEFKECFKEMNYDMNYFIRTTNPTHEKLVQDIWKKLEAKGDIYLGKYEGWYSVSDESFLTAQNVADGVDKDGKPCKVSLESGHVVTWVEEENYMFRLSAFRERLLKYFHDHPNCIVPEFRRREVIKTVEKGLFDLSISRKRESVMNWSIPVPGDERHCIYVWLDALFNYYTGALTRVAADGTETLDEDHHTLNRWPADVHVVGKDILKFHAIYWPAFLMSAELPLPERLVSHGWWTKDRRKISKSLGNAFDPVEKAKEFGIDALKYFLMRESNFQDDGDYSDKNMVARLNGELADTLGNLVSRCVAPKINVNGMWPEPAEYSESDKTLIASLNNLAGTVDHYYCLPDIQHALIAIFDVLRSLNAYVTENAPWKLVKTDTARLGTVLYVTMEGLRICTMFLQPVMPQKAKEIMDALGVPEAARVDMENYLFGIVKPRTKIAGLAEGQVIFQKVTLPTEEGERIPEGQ
Kind of experiment: Leishmania donovani Methionine tRNA synthetase (LdMetRS):v7. Dose response assay. The format is functional. Set-up: conc 80 nM, time 150 minutes.

`COCCNc1nc(C)nc2sc3c(c12)CCCC3` had a PXC50 (MAX_EFFECT 3.174603175) of less than 4 and a PXC50 (MAX_EFFECT 4.266666667) of less than 4.

As for `CC(=O)NCc1nnc2n1CCN(c1nc(C)nc3sccc13)CC2`, the PXC50 is less than 4 (MAX_EFFECT 6.527415144) and less than 4 (MAX_EFFECT 9.921671018).

`CCc1nc(N2CCN(c3ccccn3)CC2)c2c3c(sc2n1)CCC3` gave a PXC50 (MAX_EFFECT 39.95098039) of less than 4 and a PXC50 (MAX_EFFECT 40.86538462) of less than 4.

Turning to `CC(C)(N)c1cc(Cl)cc(Cl)c1`, the PXC50 was less than 3 (MAX_EFFECT 14.47084233) and less than 3 (MAX_EFFECT 21.86311787).

With `CCOCCN(CCOCC)c1nc(C)nc2sccc12`, the PXC50 by setting is: (MAX_EFFECT 12.27154047) less than 4; (MAX_EFFECT 15.66579634) less than 4.

With `Cc1nc(N2CCN(c3ccccn3)CC2)c2c3c(sc2n1)CCCC3`, the PXC50 is, setting by setting: (MAX_EFFECT 22.61306533) less than 4; (MAX_EFFECT 22.85012285) less than 4.

For the molecule `NC(=O)C1CCN(c2cncc(-n3cccn3)n2)CC1`, the PXC50 is, setting by setting: (MAX_EFFECT 1.936619718) less than 4; (MAX_EFFECT 4.750593824) less than 4.

For `CN(CCO)c1nc(-c2cccs2)nc2sc3c(c12)CCCC3`, the PXC50 is less than 4 (MAX_EFFECT 31.46666667) and less than 4 (MAX_EFFECT 36.50793651).

Regarding `Cc1sc2nc(CCN)nc(N(CCN(C)C)CC3CCCO3)c2c1C` (stereo not given), the PXC50 (MAX_EFFECT 8.838383838) is less than 4 and the PXC50 (MAX_EFFECT 10.20408163) is less than 4.

In the case of `Cc1cc2ccc(N3CCN(S(C)(=O)=O)CC3)n2cc1C(=O)NC1CCCC1`, the PXC50 is, setting by setting: (MAX_EFFECT 43.22916667) less than 4; (MAX_EFFECT 44.29824561) less than 4.

As to `O=C(NCC1CCCCC1)c1cc(=O)c2ccc(F)c(O)c2o1`, the PXC50 runs as follows: (MAX_EFFECT 5.182341651) less than 4; (MAX_EFFECT -0.4784689) less than 4.

Consider `Cc1cc2c(N3CCN(C)CC3)nc(-c3cccnc3)nc2s1`, for which the PXC50 (MAX_EFFECT 6.010928962) is less than 4 and the PXC50 (MAX_EFFECT 7.486631016) was less than 4.

As to `Cc1sc2nc(CCN)nc(N3CC(N4CCCCC4)C3)c2c1C`, the PXC50 was less than 4 (MAX_EFFECT 21.14882507) and less than 4 (MAX_EFFECT 25.06527415).

With `Cc1nc(NCC(C)(C)O)c2c3c(sc2n1)CCCC3`, the PXC50 reads like this: (MAX_EFFECT 11.84210526) less than 4; (MAX_EFFECT 12.5) less than 4.

In the case of `CC(=O)N1CCCC(NC(=O)c2ccc3ccc(N4CCN(S(C)(=O)=O)CC4)n3c2)C1` (stereo not given), the PXC50 stood at 4.81 (BOTTOM 3.656156878, HILLSLOPE 2.486754691, MAX_EFFECT 66.17915905, TOP 66.88204214) and 5 (BOTTOM -4.526143978, HILLSLOPE 1.702686974, MAX_EFFECT 60.76555024, TOP 62.80104332).

Turning to `Cc1cc(C(F)(F)F)nc(CCNc2nc(C)nc3sccc23)n1`, the PXC50 by setting is: (MAX_EFFECT 8.838383838) less than 4; (MAX_EFFECT 11.2244898) less than 4.

In turn, `CCNc1cc(-c2ccccn2)nc(Nc2ccc(F)c(Cl)c2)n1` yielded a PXC50 (MAX_EFFECT 18.84057971) of less than 4 and a PXC50 (MAX_EFFECT 22.81449893) of less than 4.

`Cc1sc2nc(C(F)(F)F)nc(N3CCC(NS(C)(=O)=O)CC3)c2c1C`: the PXC50 is, setting by setting: (MAX_EFFECT 0.0) less than 4; (MAX_EFFECT 1.305483029) less than 4.

Molecule `CC(C)C[C@H](N)CNc1cccnc1Oc1ccc(Cl)cc1` had a PXC50 (MAX_EFFECT 7.660455487) of less than 4 and a PXC50 (MAX_EFFECT 9.168443497) of less than 4.

For `O=c1cc(NCCCNC2CCOc3c(I)cc(Cl)cc32)[nH]c2ccccc12` (stereo not given), the PXC50 is, setting by setting: (BOTTOM 0.0, HILLSLOPE 1.492515979, MAX_EFFECT 100.0, TOP 105.2364851) 5.24; (BOTTOM 6.728264836, HILLSLOPE 2.160741468, MAX_EFFECT 100.4651163, TOP 100.3878671) 5.22.

Take `Cc1nc(NCc2cccnc2)c2c3c(sc2n1)CCC3`: the PXC50 is less than 4 (MAX_EFFECT 6.361323155) and less than 4 (MAX_EFFECT 13.85390428).

For the molecule `Cc1cc(C(F)(F)F)nc(N2CCN(Cc3nccn3C)CC2)n1`, the PXC50 was less than 4 (MAX_EFFECT 3.571428571) and less than 4 (MAX_EFFECT 6.313131313).

With `N[C@H]1CCOc2c(Cl)cc(Cl)cc21`, the PXC50 is less than 2.7 (MAX_EFFECT 2.517162471) and less than 2.7 (MAX_EFFECT 3.676470588).

Turning to `CS(=O)(=O)N1CCN(c2ccc3ccc(C(=O)NCc4ccccc4)cn23)CC1`, the PXC50 is, setting by setting: (BOTTOM 9.61795032, HILLSLOPE 2.1052237, MAX_EFFECT 58.50091408, TOP 60.20064035) 4.73; (BOTTOM -0.0629, HILLSLOPE 2.117070317, MAX_EFFECT 53.11004785, TOP 51.4182088) 5.1.

Take `CS(=O)(=O)N1CCN(c2ccc3ncc(C(=O)NC4CCCC4)cn23)CC1`: the PXC50 was less than 4 (MAX_EFFECT 7.456140351) and less than 4 (MAX_EFFECT 9.895833333).

`CS(=O)(=O)N1CCN(c2ccc3ccc(C(=O)NCCN4CCOCC4)cn23)CC1` registered a PXC50 (BOTTOM 1.032447983, HILLSLOPE 3.01577023, MAX_EFFECT 61.72248804, TOP 62.04525005) of 4.88 and a PXC50 (BOTTOM -0.949038422, HILLSLOPE 2.220287811, MAX_EFFECT 68.73857404, TOP 70.86130279) of 4.83.

In the case of `CCNc1nc(CN2CCCCC2)nc2scc(-c3ccccc3)c12`, the PXC50 by setting is: (MAX_EFFECT 17.42424242) less than 4; (MAX_EFFECT 18.36734694) less than 4.

On to `FC(F)(F)c1nc(N2CCCCCC2)nc2c1CCCCC2`, for which the PXC50 is less than 4 (MAX_EFFECT 4.325699746) and less than 4 (MAX_EFFECT 5.793450882).

Regarding `Cc1sc2nc(CN3CCCC3)nc(NC3CCCC3)c2c1C`, the PXC50 was less than 4 (MAX_EFFECT 34.69387755) and less than 4 (MAX_EFFECT 40.15151515).

In the case of `O=C(O)C1CCCN1c1nc(-c2ccc(Cl)cc2)cc(C(F)(F)F)n1` (stereo not given), the PXC50 is less than 4 (MAX_EFFECT 7.310704961) and less than 4 (MAX_EFFECT 9.138381201).
